NS1 function inh: blocks influenza NS1 protein function; AID 2326; hit rate 0.4% among 270,000; Potency, µM (top dose mostly 46.1 µM), for the others: at the highest dose activity, positive = more growth; calls by dose curve; further: potency means the concentration at half of the fitted maximal effect; actives are rising curves; nearly all actives have a fitted effect of over 50% in size
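Recovery from NS1-induced slow growth read by OD600 in budding yeast switched to galactose assay medium (pH 6.0, -URA) at 1:100 dilution. Compound 23 nl per well; the matching strain lacking NS1 serves as control.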
SARS PLpro yeast: inhibitors of SARS-CoV papain-like protease in yeast. hit rate 0.19% among 330,000. Potency, µM (doses to about 32.9 µM), inactives show at the highest dose activity, positive = growth rescue, hits mostly activators. S. cerevisiae expressing SARS-CoV PLpro, growth rescue; calls by dose curve; further: potency means the concentration at half of the fitted maximal effect; 0% is about no effect; nearly all actives have a fitted effect of over 55% in size
LmPK inhibitor: inhibitors of Leishmania mexicana pyruvate kinase | Q27686 | purified LmPK, Kinase-Glo ATP luminescence, 1 h | Potency, µM (top dose mostly 57.5 µM), inactives show top-dose activity change, negative = inhibition, actives largely listed as inhibitors | hit rate 0.37% among 290,000; further: potency means the concentration at half of the fitted maximal effect; on the % scale 0 is the no-effect control and ±100 the full control effect
Target sequence (Q27686 whole entry, looked up): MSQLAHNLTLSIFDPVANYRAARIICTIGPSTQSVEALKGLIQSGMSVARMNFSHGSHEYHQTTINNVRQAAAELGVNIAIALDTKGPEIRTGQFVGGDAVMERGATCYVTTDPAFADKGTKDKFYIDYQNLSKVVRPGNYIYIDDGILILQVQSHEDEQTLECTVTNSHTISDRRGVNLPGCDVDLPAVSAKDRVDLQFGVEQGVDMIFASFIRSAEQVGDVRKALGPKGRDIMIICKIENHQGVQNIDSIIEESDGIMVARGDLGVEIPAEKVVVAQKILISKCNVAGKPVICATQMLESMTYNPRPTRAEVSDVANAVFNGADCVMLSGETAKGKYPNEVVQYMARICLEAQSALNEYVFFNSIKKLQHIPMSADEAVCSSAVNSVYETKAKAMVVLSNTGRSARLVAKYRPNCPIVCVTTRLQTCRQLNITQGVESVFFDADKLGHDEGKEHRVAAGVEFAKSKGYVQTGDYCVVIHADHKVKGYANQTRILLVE
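qHTS format; LmPK 0.1 nM; substrates PEP 0.5 mM and ADP 0.1 mM. One-hour room-temperature incubation, then coupled luciferase luminescence; 0.5 nM enzyme wells mark activation.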
Shiga toxin inh: Shiga toxin inhibition | Vero cells, Shiga toxin protein synthesis inhibition reporter | inhibition, % at 38.7 µM | hit rate 9.2% among 290,000 | AID 2315; in the data active means inhibition mostly above about 28%, no sharp cut-off; inactive means mostly below about 43%; further: 0% is about no effect
Tb PYK inh: T. brucei pyruvate kinase inhibition | Q57TT1 | TbPYK enzyme, Kinase-Glo Plus ATP luminescence, 45 min | Potency, µM (highest dose often 76.8 µM), inactives show top-dose activity, negative = inhibition, hits mostly inhibitors | hit rate 0.12% among 410,000 | AID 624173; further: potency means the concentration at half of the fitted maximal effect; on the % scale 0 is the no-effect control and ±100 the full control effect; nearly all actives have a fitted effect of over 50% in size
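Glycolytic pyruvate kinase of T. brucei was incubated with substrate, test compound and 130 uM ADP for 45 minutes at room temperature. Luminescent Kinase-Glo Plus signal was measured after 10 minutes.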
Cycloheximide cs: affects cycloheximide protein synthesis inhibition readout, counter-screen. cell reporter, cycloheximide protein synthesis inhibition counterscreen. hit rate 12% among 300,000. max response, %; in the data active means max response mostly above about 13%, no sharp cut-off; inactive means mostly below about 14%; further: read at 38.3 µM for the half of the compounds with a filed dose; 0% is about no effect
* marks the source's active call; other numbers are inactive results; [ ] = remark or other dose. Many of the other results were omitted from the sample, so hits are more common in it than they were. Unless noted, the call rests on the fitted dose curve; in most records, active means well fitted curve in the direction sought with a large enough effect; inconclusive means small, poorly fitted or top-dose-only effect, or another doubt; inactive means no such curve, though single readings can be large; an effect the other way counts as inactive or inconclusive.

How did CCS(=O)(=O)N1Cc2ccccc2CC1C(=O)Nc1nc2ccccc2[nH]1 (centres undefined) do in these assays?
NS1 function inh: 0.3%; SARS PLpro yeast: -1.4%; LmPK inhibitor: -4.9%; Shiga toxin inh: 194.1*; Tb PYK inh: 5.5%; Cycloheximide cs: 33.9*

How did COc1ccc(-c2csc(Nc3ncccn3)n2)cc1C do in these assays?
NS1 function inh: 4.0%; SARS PLpro yeast: 0.2%; LmPK inhibitor: -8.6%; Shiga toxin inh: 47.9*; Tb PYK inh: -11.3%; Cycloheximide cs: 31.0*

What do the screens show for `CC(C)c1ccc(CC(=O)N2CCC2(C)C(=O)Nc2ccc3c(c2)OCCO3)cc1` (centres undefined)?
Tb PYK inh: -5.4%

What do the screens show for `CC(/C=C/c1ccccc1)=N/NC(=O)Cn1nnc(N)n1`?
NS1 function inh: -6.2%; SARS PLpro yeast: -1.2%; LmPK inhibitor: -0.4%; Shiga toxin inh: 29.7; Tb PYK inh: 5.7%; Cycloheximide cs: -2.6

Results for CC(C)N(C(=O)COC(=O)c1ccc(O)cc1)C(C)C ?
NS1 function inh: -1.5%; SARS PLpro yeast: -0.2%; LmPK inhibitor: -3.4%; Shiga toxin inh: -4.4; Tb PYK inh: -6.5%; Cycloheximide cs: -1.8

Results for CC(C)(C)c1ccc(/C=C(\c2nc3ccccc3[nH]2)S(=O)(=O)c2ccccc2)cc1 ?
Tb PYK inh: 6.8%

Results for Cc1cc2n(n1)C(c1cn(-c3ccccc3)nc1C)Nc1ccccc1-2 (centres undefined) ?
NS1 function inh: -34.8%; SARS PLpro yeast: 12.1%; LmPK inhibitor: -3.1%; Shiga toxin inh: 6.4; Tb PYK inh: -2.5%; Cycloheximide cs: 3.6

Results for COC(=O)C1=C(C)C(c2ccc(OC)cc2OC)NC(=O)N1 (centres undefined) ?
NS1 function inh: -8.3%; SARS PLpro yeast: inconclusive; LmPK inhibitor: -0.4%; Shiga toxin inh: 22.2; Tb PYK inh: -5.1%; Cycloheximide cs: -4.3

Results for Cc1cc(OCC(=O)Nc2ccc(C(=O)OC3CCCCC3)cc2)ccc1Cl ?
Tb PYK inh: 1.3%

How did O=C(O)CCC(=O)NNc1ncnc2ccccc12 do in these assays?
NS1 function inh: 0.9%; SARS PLpro yeast: -0.6%; LmPK inhibitor: 2.9%; Shiga toxin inh: 73.4*; Tb PYK inh: -1.4%; Cycloheximide cs: 46.0*

Results for CCOc1ccccc1NC(=O)c1ccc2[nH]c(C)c(C)c2c1 ?
NS1 function inh: inconclusive; SARS PLpro yeast: 3.7%; LmPK inhibitor: 5.1%; Shiga toxin inh: 42.6*; Tb PYK inh: 6.7%; Cycloheximide cs: 41.7*

What do the screens show for `COc1ccc(NC(=O)C2CCN(S(=O)(=O)c3ccc4[nH]c(=O)ccc4c3)CC2)c(OC)c1`?
Tb PYK inh: -0.8%

How did COc1cc(/C=N/Nc2cccc3cccnc23)cc(OC)c1O do in these assays?
SARS PLpro yeast: -4.6%; LmPK inhibitor: inconclusive; Shiga toxin inh: 68.9*; Tb PYK inh: inconclusive; Cycloheximide cs: 34.5*

Results for CN(CC(=O)N1CCCCCC1)S(=O)(=O)c1ccc(Br)cc1 ?
NS1 function inh: -2.1%; SARS PLpro yeast: 2.7%; LmPK inhibitor: -0.3%; Shiga toxin inh: -3.4; Tb PYK inh: -2.1%; Cycloheximide cs: -0.5

Results for CCCCc1cc(=O)oc2cc(C)cc(OCC(=O)Nc3ccccn3)c12 ?
NS1 function inh: -10.5%; SARS PLpro yeast: -7.9%; LmPK inhibitor: -19.0%; Shiga toxin inh: 60.8*; Tb PYK inh: -9.3%; Cycloheximide cs: 21.1*

Results for O=C(NNc1nc2ccccc2s1)c1ccc(F)cc1 ?
NS1 function inh: -21.3%; SARS PLpro yeast: 22.3%; LmPK inhibitor: -0.3%; Shiga toxin inh: 88.9*; Tb PYK inh: -7.0%; Cycloheximide cs: 43.6*

What do the screens show for `Nc1ccc2oc(-c3cccs3)nc2c1`?
NS1 function inh: -10.5%; SARS PLpro yeast: -5.4%; LmPK inhibitor: -19.7%; Shiga toxin inh: 86.2*; Tb PYK inh: 0.3%; Cycloheximide cs: 45.8*

How did CCOc1ccc2nc(NC(=O)C3CCN(C(=O)c4ccco4)CC3)sc2c1 do in these assays?
NS1 function inh: 8.3%; SARS PLpro yeast: -3.7%; LmPK inhibitor: -0.7%; Shiga toxin inh: 74.0*; Tb PYK inh: -1.2%; Cycloheximide cs: 26.6*

Results for O=C(COc1ccc(Cl)cc1Cl)N(C1CCCCC1)C1CCS(=O)(=O)C1 (centres undefined) ?
SARS PLpro yeast: -7.0%; Tb PYK inh: 10.0%

Results for O=C(Nc1ccccc1Cl)c1cc(C2CCCN(C(=O)c3cccc(O)c3)C2)on1 (centres undefined) ?
Tb PYK inh: -5.8%

What do the screens show for `Cn1cc(C(=O)N/N=C/c2cccs2)c2ccccc21`?
NS1 function inh: -21.0%; SARS PLpro yeast: -44.9%; LmPK inhibitor: 3.2%; Shiga toxin inh: 67.5*; Tb PYK inh: 2.1%; Cycloheximide cs: 39.1*

Results for Cc1cc(C)n2ncc(/C(N)=N/OC(=O)Nc3ccccc3)c2n1 ?
NS1 function inh: 1.8%; SARS PLpro yeast: 0.3%; LmPK inhibitor: -11.5%; Shiga toxin inh: 16.1; Tb PYK inh: 8.4%; Cycloheximide cs: 9.6*

What do the screens show for `CCC(=O)CCC(=O)c1ccc2ccccc2c1`?
NS1 function inh: 3.3%; SARS PLpro yeast: 8.7%; LmPK inhibitor: -2.0%; Shiga toxin inh: 125.2*; Tb PYK inh: -1.8%; Cycloheximide cs: 55.1*

How did COc1cc(/C=N/NC(=O)c2ccncc2)ccc1OCC(=O)Nc1ccc(C)c(C)c1 do in these assays?
NS1 function inh: 3.5%; SARS PLpro yeast: -1.0%; LmPK inhibitor: 1.5%; Shiga toxin inh: 40.1; Tb PYK inh: 0.5%; Cycloheximide cs: 13.0*

How did COCc1nnc(NC(=O)C2CC(=O)N(C3CCCC3)C2)s1 (centres undefined) do in these assays?
NS1 function inh: -2.6%; SARS PLpro yeast: -1.5%; LmPK inhibitor: 0.2%; Shiga toxin inh: -11.2; Tb PYK inh: -5.0%; Cycloheximide cs: -5.1

How did COc1ccc(NC(=O)NCc2ccc(Cl)cc2)cc1 do in these assays?
NS1 function inh: -7.1%; SARS PLpro yeast: -2.0%; LmPK inhibitor: 1.7%; Shiga toxin inh: 2.1; Tb PYK inh: 0.1%; Cycloheximide cs: 6.5

Results for Cc1ccccc1-n1ncc2c1CC(C)(C)CC2NC(=O)c1snnc1C (centres undefined) ?
NS1 function inh: inconclusive; SARS PLpro yeast: -13.1%; LmPK inhibitor: -0.7%; Shiga toxin inh: -9.5; Tb PYK inh: -3.2%; Cycloheximide cs: -1.3

Results for CCOc1ccc(/C=N/NC(=O)c2[nH]ncc2Br)c(O)c1 ?
NS1 function inh: -31.5%; SARS PLpro yeast: -2.2%; LmPK inhibitor: 7.94µM*; Shiga toxin inh: 49.3*; Tb PYK inh: inconclusive; Cycloheximide cs: 34.8*

Results for CC/C(O)=N/S(=O)(=O)c1ccc(-c2c(-c3ccccc3)noc2C)cc1 ?
Tb PYK inh: 2.8%

Results for CC(=O)OCc1nc2ccccc2s1 ?
NS1 function inh: 19.4%; SARS PLpro yeast: 2.1%; LmPK inhibitor: 1.4%; Shiga toxin inh: 91.7*; Tb PYK inh: 0.7%; Cycloheximide cs: 29.3*

Results for c1cncc(CSc2ccc(-c3ccc4c(c3)OCO4)nn2)c1 ?
SARS PLpro yeast: -15.4%; LmPK inhibitor: 7.1%[11.5 µM]; Shiga toxin inh: 98.7*; Tb PYK inh: -3.6%; Cycloheximide cs: 57.1*

Screens deposited in PubChem by National Center for Advancing Translational Sciences (NCATS).
